Screening results (PubChem)
miR122 inh – raises miR-122 sensor activity in Huh7 cells | Huh7 psiCHECK-miR122 Renilla luciferase sensor, 48 h | activation, % at 12.5 µM | actives 0.14% (n = 340,000) | AID 623901;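 active = mean activation of 30% or more, with every replicate also reaching 30%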;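 note: 0% = median of neutral control wells and 100% = median of positive control wells; higher luciferase signal means stronger suppression of miR-122 activity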
The depositor's hits bear a star. This is one part of a sample in which hits are shown more often than they occur.

SMILES | miR122 inh
CCCNC(=O)N(C)C[C@H]1Oc2cc(C#CCOC)ccc2S(=O)(=O)N([C@@H](C)CO)C[C@@H]1C | -18.2
Nc1cccc2nc3ccccc3cc12 | 50.8*
C/C=C/c1cnc2c(c1)C(=O)N([C@H](C)CO)C[C@@H](C)[C@@H](CN(C)C(=O)Nc1cccc(OC)c1)O2 | -9.9
C/C=C/c1cnc2c(c1)C(=O)N([C@H](C)CO)C[C@@H](C)[C@H](CN(C)C(=O)c1cccnc1)O2 | 1.8
CC(C)C(=O)Nc1ccc2c(c1)C(=O)N(C)[C@H]1CC[C@H](CC(=O)NCc3cccc(F)c3)O[C@@H]1CO2 | -300.0
C/C=C/c1ccc2c(c1)O[C@@H](CN(C)CCC)[C@@H](C)CN([C@H](C)CO)S2(=O)=O | 2.4
CCCNC(=O)N(C)C[C@@H]1Oc2ncc(C#CCC3CCCC3)cc2C(=O)N([C@H](C)CO)C[C@@H]1C | 6.6
C/C(=N\NC(=O)C(C)Oc1ccc([N+](=O)[O-])cc1)c1ccccn1 (centres undefined) | 32.0*
CC(=O)N(C)C[C@@H]1Oc2cc(C#CC3(O)CCCC3)ccc2S(=O)(=O)N([C@H](C)CO)C[C@@H]1C | 5.1
COc1ccccc1-c1cnc2c(c1)C(=O)N([C@H](C)CO)C[C@@H](C)[C@H](CN(C)C(=O)CN(C)C)O2 | -2.5
COc1cccc(-c2cnc3c(c2)C(=O)N([C@H](C)CO)C[C@H](C)[C@H](CN(C)Cc2cccc(C(F)(F)F)c2)O3)c1 | 0.5
CNC(=O)C[C@@H]1CC[C@@H]2[C@H](COc3ccc(NC(=O)NC(C)C)cc3C(=O)N2C)O1 | 53.3*
COCC#Cc1cnc2c(c1)C(=O)N([C@@H](C)CO)C[C@H](C)[C@H](CN(C)S(=O)(=O)c1cccc(OC)c1)O2 | 8.2
CCNC(=O)Nc1ccc2c(c1)C(=O)N(C)[C@H]1CC[C@H](CC(=O)NCCN3CCCC3)O[C@@H]1CO2 | 36.7*
CC(C)C#Cc1cnc2c(c1)C(=O)N([C@@H](C)CO)C[C@@H](C)[C@@H](CN(C)Cc1ccccn1)O2 | 7.5
CCC(=O)N(C)C[C@H]1Oc2cc(C#C[C@H](C)O)ccc2S(=O)(=O)N([C@H](C)CO)C[C@H]1C | 2.2
CCCN(C)C[C@@H]1Oc2ncc(/C=C/c3ccccc3)cc2C(=O)N([C@H](C)CO)C[C@@H]1C | 4.4
O=c1c2ccccc2nc(/C=C/c2ccc([N+](=O)[O-])o2)n1CCCO | 80.4*
C[C@H]1CN([C@@H](C)CO)C(=O)c2cc(/C=C/c3ccccc3)cnc2O[C@H]1CN(C)C(=O)c1cccnc1 | -21.6
O=C(NCCCN1CCN(Cc2ccccc2)CC1)c1nnc(Cc2c(F)cccc2Cl)o1 | -103.3
C[C@H](CO)N1C[C@H](C)[C@@H](CN(C)Cc2ccncc2)Oc2ccc(NC(=O)Nc3cccc4ccccc34)cc2CC1=O | -97.7
COC(=O)C[C@H]1CC[C@@H]2[C@@H](COc3ccc(NC(=O)c4cnccn4)cc3C(=O)N2C)O1 | 36.7*
CCCC#Cc1ccc2c(c1)O[C@H](CN(C)C(=O)CC)[C@H](C)CN([C@@H](C)CO)S2(=O)=O | -1.2
C[C@H]1CN([C@@H](C)CO)C(=O)c2cc(C#CCc3ccccc3)cnc2O[C@@H]1CN(C)CC1CCOCC1 | 5.1
Cc1ccccc1-c1ccc([C@@H]2[C@@H](CO)N3CCCCN(C(=O)Nc4ccc(F)cc4)C[C@@H]23)cc1 | 30.8*
SMILES | miR122 inh
Cc1ccc(S(=O)(=O)N(C)C[C@@H]2Oc3cc(-c4cccc(F)c4)ccc3S(=O)(=O)N([C@@H](C)CO)C[C@@H]2C)cc1 | 7.7
C=CCc1ccccc1OCC(O)CN1CCN(CCN2C(=O)c3cccc4cccc(c34)C2=O)CC1 (centres undefined) | 46.5*
C[C@@H]1CN([C@H](C)CO)C(=O)c2cc(-c3cccnc3)cnc2O[C@H]1CN(C)C(=O)Nc1ccc(F)cc1 | 6.3
CC(C)C#Cc1cnc2c(c1)C(=O)N([C@H](C)CO)C[C@H](C)[C@@H](CN(C)C(=O)c1ccccc1)O2 | 3.3
O=S(=O)(Nc1ccncc1)c1ccc(Cl)cc1 | -119.3
C[C@@H](O)C#Cc1cnc2c(c1)C(=O)N([C@@H](C)CO)C[C@H](C)[C@@H](CN(C)Cc1cncnc1)O2 | -8.0
CCCNC(=O)Nc1ccc2c(c1)OC[C@H](C)N(C)C[C@@H](C)[C@H](OC)CN(C)C2=O | -1.2
C[C@@H]1CN([C@H](C)CO)S(=O)(=O)c2ccc(-c3ccccc3)cc2O[C@H]1CN(C)S(=O)(=O)c1ccccc1F | -6.4
CCNC(=O)Nc1ccc2c(c1)C(=O)N(C)[C@H]1CC[C@H](CC(=O)Nc3ccccc3F)O[C@@H]1CO2 | 53.3*
CC(=O)Nc1ccc(S(=O)(=O)NCCc2ccc(S(N)(=O)=O)cc2)cc1 | -225.6
C[C@H]1CN([C@@H](C)CO)S(=O)(=O)c2ccc(-c3cccnc3)cc2O[C@@H]1CN(C)Cc1ccccn1 | -2.4
COCC#Cc1cnc2c(c1)C(=O)N([C@H](C)CO)C[C@H](C)[C@@H](CN(C)C(=O)Cc1ccccc1)O2 | -6.2
CCCNC(=O)C[C@H]1CC[C@@H]2[C@@H](COc3ccc(NC(=O)c4ccc(C(F)(F)F)cc4)cc3C(=O)N2C)O1 | 45.0*
Cc1ccccc1-c1ccc2c(c1)O[C@@H](CN(C)C(=O)Nc1ccccc1)[C@@H](C)CN([C@H](C)CO)S2(=O)=O | 4.7
C[C@@H]1CN([C@H](C)CO)C(=O)Cc2cc(NC(=O)Nc3cccc4ccccc34)ccc2O[C@@H]1CN(C)C(=O)NC1CCCCC1 | -120.5
C[C@@H]1CN([C@@H](C)CO)S(=O)(=O)c2ccc(C#C[C@@H](C)O)cc2O[C@H]1CN(C)CC1CCOCC1 | -43.1
CC(C)C#Cc1ccc2c(c1)O[C@H](CN(C)C(=O)NC(C)C)[C@@H](C)CN([C@H](C)CO)S2(=O)=O | -88.2
COc1ccccc1-c1ccc2c(c1)O[C@H](CN(C)C(=O)Nc1ccccc1)[C@@H](C)CN([C@@H](C)CO)S2(=O)=O | -32.1
COCC(=O)N(C)C[C@@H]1Oc2cc(-c3ccccc3)ccc2S(=O)(=O)N([C@H](C)CO)C[C@@H]1C | 6.0
COCC#Cc1cnc2c(c1)C(=O)N([C@@H](C)CO)C[C@@H](C)[C@H](CN(C)C(=O)Nc1c(C)noc1C)O2 | 4.7
CCC(=O)N1C[C@@H](C)[C@H](OC)CN(C)C(=O)c2ccc(NC(=O)C3CCCCC3)cc2OC[C@@H]1C | 1.5
COc1cccc(-c2cnc3c(c2)C(=O)N([C@H](C)CO)C[C@H](C)[C@@H](CN(C)C(=O)Nc2ccccc2F)O3)c1 | 7.4
CO[C@@H]1CN(C)C(=O)c2cc(NS(=O)(=O)c3ccccc3)ccc2OC[C@H](C)N(C)C[C@H]1C | 1.4
COc1cccc(NC(=O)N(C)C[C@H]2Oc3ncc(C#Cc4cccnc4)cc3C(=O)N([C@H](C)CO)C[C@@H]2C)c1 | -6.0
C[C@H]1CN([C@@H](C)CO)C(=O)c2cc(-c3ccc(C#N)cc3)cnc2O[C@@H]1CN(C)CC1CCOCC1 | -0.4
SMILES | miR122 inh
Cc1ccc(C)c(S(=O)(=O)NCCCc2ccccc2)c1 | -92.7
C[C@H](CO)N1C[C@H](C)[C@H](CN(C)C(=O)C2CCOCC2)Oc2ncc(-c3ccncc3)cc2C1=O | 3.1
COc1ccc(NS(=O)(=O)c2cc(NC(=O)c3ccc(F)cc3)ccc2OC)cc1 | -108.4
Cc1noc(C)c1NC(=O)N(C)C[C@@H]1Oc2ncc(C#Cc3cccc(F)c3)cc2C(=O)N([C@H](C)CO)C[C@@H]1C | 10.9
C[C@@H]1CN([C@H](C)CO)C(=O)c2cc(C#CC(C)(C)O)cnc2O[C@H]1CN(C)C(=O)C1CC1 | -5.6
C[C@@H]1CN([C@@H](C)CO)C(=O)c2cc(-c3cccc(F)c3)cnc2O[C@@H]1CN(C)C(=O)c1cccc(F)c1 | 4.8
COc1ccc(-c2oc3ncnc(NCCCN4CCOCC4)c3c2-c2ccc(OC)cc2)cc1 | 38.2*
O=C(CCCCCN1C(=O)c2ccccc2C1=O)NCc1ccccn1 | 35.5*
CCCNC(=O)N(C)C[C@@H]1Oc2ncc(C#C[C@@H](C)O)cc2C(=O)N([C@@H](C)CO)C[C@@H]1C | 8.8
